Among the data in PubChem BioAssay (Tox21) are Potency values, retold here.

Active and inactive are the calls of the source. Entries that show only a call come without a potency. Calls follow the shape of the dose curve; as a rule, active = well fitted curve in the direction sought with a large enough effect in the repeat runs; inconclusive = weak or mixed curves; inactive = flat fitted curve, though single readings scatter.

The nature of the assay: qHTS assay to test for compound auto fluorescence at 535 nm (green) in HEK293 cells (AID 720680). The following applies: green autofluorescence 485/535 nm; series mostly up to 91.3 µM. From the text: U.S. Tox21 Program National Center for Advancing Translational Sciences [NCATS] NIH Chemical Genomics Center [NCGC] U.S. Environmental Protection Agency [EPA] National Institutes of Environmental Health Sciences [NIEHS] National Toxicology Program [NTP] U.S. Food and Drug Administration [FDA] Tox21 Assay Overview: Compound auto fluorescence often interferes with screening of the compound library against various biological targets and signaling pathways. Some of these compounds may have fluorophoric properties. Such properties may interfere with the assay outputs resulting in false positives and/or negatives. To decrease such complications and ensure the compound activities are relevant in terms of biological response, the Tox21 10K compound library was screened for auto fluorescence. From the fluorophores used as reporter signals in our screening assays, the auto fluorescence equivalencies of compounds against three fluorophores have been evaluated: Triamterene, Fluorescein and Rose Bengal sodium for blue, green and red fluorescence, respectively. The fluorescence intensities were measured using Excitation/Emission wavelengths at 405/460nm, 485/535nm and 540/590nm for blue, green and red labels, respectively. This assay includes the green fluorescence data.
Tox21 Assay Protocol Summary: 2,000 HEK293 cells in 5 uL of culture medium containing 10% dialyzed FBS per well were dispensed into black wall/clear bottom 1536-well plates using a Multidrop Combi Dispenser (Thermo Scientific). The assay plates were incubated for 4-5 hr at 37C to allow cell attachment to the well bottom, followed by the transfer of 23 nL compound or DMSO vehicle by a pintool work station (Kalypsys, San Diego, CA). After the assay plates were incubated overnight at 37C and 5% CO2, fluorescence intensities in the assay plates were measured by an Envision (PerkinElmer, Shelton, CT) plate reader using three labels for measuring blue, green and red fluorescence at […] 460, 535 and 590nm respectively.
For orientation: qHTS replaces the single test concentration by a dilution series.
With `Nc1ccc(O)c(N)c1`, the Potency entry is “inactive”. On to `CC(C)[N+](C)(CCOC(=O)C1c2ccccc2Oc2ccccc21)C(C)C`, for which the Potency entry is “inactive”. For the compound `COc1ccc2nc(N)sc2c1`, the Potency entry was “inactive”.

Take `Clc1ccc(Sc2cc(Cl)c(Cl)cc2Cl)cc1`: the Potency entry was “inactive”. As for `C=CN1CCCC1=O`, the Potency result is “inactive”. On to `Cc1cccc(Nc2ccccc2C(=O)O)c1C`, for which the Potency result is “inactive”. In the case of `[O-]/[N+](=N\O)c1ccccc1`, the Potency result was “inactive”. In the case of `C[C@]12CC[C@@H]3c4ccc(O)cc4CC[C@H]3[C@@H]1CC[C@H]2O`, the Potency entry is “inactive”. `CN(Cc1cnc2nc(N)nc(N)c2n1)c1ccc(C(=O)N[C@@H](CCC(=O)O)C(=O)O)cc1`: the Potency entry was “inactive”. Next, `Cc1ccc(C)c(O)c1`: “inactive”; `C=C1C[C@H]2[C@@H]3C=C(C)C4=CC(=O)CC[C@]4(C)[C@H]3CC[C@]2(C)[C@@]1(OC(C)=O)C(C)=O`: “inactive”. `O=S1(=O)CCCO1`: the Potency entry is “inactive”.

As to `O=C(O)CCCCCCCCCCCC(=O)O`, the Potency result was “inactive”. The value for `CNC[C@H](O)c1ccc(O)c(O)c1` was “inactive”; that for `CC/C(=C(/CC)c1ccc(O)cc1)c1ccc(O)cc1` was “inactive”; that for `FC(F)(F)C(Cl)Br` (stereo not given) was “inactive”.

Consider `CN(C)/N=N/c1nc[nH]c1C(N)=O`, for which the Potency result is “inactive”. `Nc1ccc2c(O)cc(S(=O)(=O)O)cc2c1`: the Potency entry was “inactive”. In the case of `C=C[C@@]1(C)CC(=O)[C@]2(O)[C@@]3(C)[C@@H](O)CCC(C)(C)[C@@H]3[C@H](O)[C@H](OC(C)=O)[C@@]2(C)O1`, the Potency result was “inactive”. `CC(=O)Oc1ccc(C(c2ccc(OC(C)=O)cc2)c2ccccn2)cc1`: the Potency result was “inactive”. For the compound `C=CCNCC=C`, the Potency result is “inactive”. In the case of `CCOC(=O)C(C)Oc1ccc(Oc2cnc3cc(Cl)ccc3n2)cc1` (stereo not given), the Potency result is “inactive”. As for `CC(=O)Nc1ccc2c(c1)Cc1cc(NC(C)=O)ccc1-2`, the Potency result was “inactive”. As to `Cc1ccc([N+](=O)[O-])c(C)c1`, the Potency result is “inactive”.

As to `CCCCCCC(C)O` (stereo not given), the Potency entry was “inactive”. Turning to `CC(=O)Oc1c(C)c(C)c2c(c1C)CC[C@@](C)(CCC[C@H](C)CCC[C@H](C)CCCC(C)C)O2`, the Potency result is “inactive”.

With `C1COCCN1`, the Potency entry is “inactive”. `CC(=O)OC(C)C`: the Potency result is “inactive”. With `c1ccc2cc3ccccc3cc2c1`, the Potency result was “inactive”. Next, `[Na+]`: “inactive”; `OC[C@H]1O[C@@H]2O[C@H]3[C@H](O)[C@@H](O)[C@@H](O[C@H]4[C@H](O)[C@@H](O)[C@@H](O[C@H]5[C@H](O)[C@@H](O)[C@@H](O[C@H]6[C@H](O)[C@@H](O)[C@@H](O[C@H]7[C@H](O)[C@@H](O)[C@@H](O[C@H]1[C@H](O)[C@H]2O)O[C@@H]7CO)O[C@@H]6CO)O[C@@H]5CO)O[C@@H]4CO)O[C@@H]3CO`: “inactive”. Next, `Cc1ccc(/C(=C\CN2CCCC2)c2ccccn2)cc1`: “inactive”; `CC(=O)[C@H]1CC[C@H]2[C@@H]3CC=C4C[C@@H](O)CC[C@]4(C)[C@H]3CC[C@]12C`: “inactive”; `CC(C)(C)c1cccc(C(C)(C)C)c1O`: “inactive”. Next, `Cc1ccc(N)c([N+](=O)[O-])c1`: “inactive”; `O=C(O)c1ccc(O)cc1`: “inactive”. As for `CC/C=C\C/C=C\C/C=C\CCCCCCCC(=O)O`, the Potency result is “inactive”.

With `CCO[Si](CCCNC(N)=O)(OCC)OCC`, the Potency entry is “inactive”.

As to `CCCCCC=O`, the Potency result is “inactive”. For `C=C[C@H]1CN2CC[C@H]1C[C@@H]2[C@@H](O)c1ccnc2ccc(OC)cc12`, the Potency result is “inactive”.
